Holding throughout (test): protein-binding microarray (PBM); PBM: ~300 nM protein, 6 mM HEPES pH 7.8, 80 mM KCl, 0.5 mM EDTA, 0.5 mM EGTA, 6% glycerol, 35 ng/ul poly-dIdC, 1% milk, 1 h, room temperature; Ap Aiptasia and Nv Nematostella (sea anemones) / Co Capsaspora / Aq Amphimedon (sponge) / Dm Drosophila / Hu human; RHD is the Rel homology domain; high values mean tight binding
Conditions in all cases: dsDNA, one strand shown

One test has as its target T1, GST-Ap-NF-kB RHD (Exaiptasia pallida (Aiptasia), UniProt A0A913YAJ5 2-422).
T1 sequence: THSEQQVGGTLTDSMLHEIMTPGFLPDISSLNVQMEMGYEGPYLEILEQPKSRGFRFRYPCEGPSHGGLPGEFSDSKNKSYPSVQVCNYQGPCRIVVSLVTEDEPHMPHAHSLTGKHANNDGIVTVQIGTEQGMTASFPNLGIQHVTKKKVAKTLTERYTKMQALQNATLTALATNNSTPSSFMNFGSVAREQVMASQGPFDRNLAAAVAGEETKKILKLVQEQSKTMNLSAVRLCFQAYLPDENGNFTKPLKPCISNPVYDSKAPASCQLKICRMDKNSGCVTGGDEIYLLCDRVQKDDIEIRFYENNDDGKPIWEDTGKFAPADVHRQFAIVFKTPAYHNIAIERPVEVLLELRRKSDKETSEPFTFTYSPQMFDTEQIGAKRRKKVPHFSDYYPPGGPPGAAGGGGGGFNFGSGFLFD

Test [1] deals with T2, GST-Nv-NF-kB (Cys allele) (Nematostella vectensis, UniProt E5G601 2-411).
T2 sequence: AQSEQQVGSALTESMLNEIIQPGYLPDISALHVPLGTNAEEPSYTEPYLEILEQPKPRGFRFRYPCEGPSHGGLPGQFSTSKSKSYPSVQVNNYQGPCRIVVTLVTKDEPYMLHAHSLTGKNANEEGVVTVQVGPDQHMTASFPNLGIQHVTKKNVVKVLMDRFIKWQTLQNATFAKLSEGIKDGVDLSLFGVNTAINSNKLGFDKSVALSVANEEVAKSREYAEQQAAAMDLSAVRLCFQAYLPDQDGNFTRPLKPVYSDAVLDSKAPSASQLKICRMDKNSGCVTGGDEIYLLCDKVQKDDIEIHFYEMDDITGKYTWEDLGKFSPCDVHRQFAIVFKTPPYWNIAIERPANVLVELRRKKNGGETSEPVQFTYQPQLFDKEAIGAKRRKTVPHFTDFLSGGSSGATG

Test [2] deals with T3, GST-Nv-NF-kB (Ser allele) (Nematostella vectensis, UniProt A7UNT2 2-411).
T3 sequence: T2 sequence with Q21R, C66S, S207N, E215Q, V217A, E225K, A268E, D399E

In a further test the target is T4, GST-Co-NF-kB (Capsaspora owczarzaki, UniProt F1ARL5 200-546).
T4 sequence: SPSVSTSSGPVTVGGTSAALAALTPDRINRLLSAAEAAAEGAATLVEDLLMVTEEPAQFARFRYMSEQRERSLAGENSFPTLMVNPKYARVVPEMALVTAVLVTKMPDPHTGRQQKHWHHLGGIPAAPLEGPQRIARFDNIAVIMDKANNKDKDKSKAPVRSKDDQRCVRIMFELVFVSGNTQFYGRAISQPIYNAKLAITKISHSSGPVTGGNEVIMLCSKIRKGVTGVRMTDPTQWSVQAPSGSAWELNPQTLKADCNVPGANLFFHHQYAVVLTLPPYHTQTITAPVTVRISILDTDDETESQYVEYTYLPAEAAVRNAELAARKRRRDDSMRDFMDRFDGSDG

The next test addresses T5, GST-Dm-Relish (Drosophila melanogaster, UniProt Q94527 99-473).
T5 sequence: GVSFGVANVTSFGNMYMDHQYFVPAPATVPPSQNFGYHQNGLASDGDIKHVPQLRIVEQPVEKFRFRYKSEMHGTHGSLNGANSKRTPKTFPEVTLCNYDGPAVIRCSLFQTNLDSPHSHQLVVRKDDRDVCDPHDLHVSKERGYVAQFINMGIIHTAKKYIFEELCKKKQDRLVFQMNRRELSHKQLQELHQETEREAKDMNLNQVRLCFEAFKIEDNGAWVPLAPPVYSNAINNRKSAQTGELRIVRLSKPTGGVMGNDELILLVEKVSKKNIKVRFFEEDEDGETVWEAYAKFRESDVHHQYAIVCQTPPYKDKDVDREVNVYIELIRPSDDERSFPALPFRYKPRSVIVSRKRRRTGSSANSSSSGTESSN

Another test concerns the target T6, GST-Aq-NF-kB (Amphimedon queenslandica, UniProt A9Y5G7 2-389).
T6 sequence: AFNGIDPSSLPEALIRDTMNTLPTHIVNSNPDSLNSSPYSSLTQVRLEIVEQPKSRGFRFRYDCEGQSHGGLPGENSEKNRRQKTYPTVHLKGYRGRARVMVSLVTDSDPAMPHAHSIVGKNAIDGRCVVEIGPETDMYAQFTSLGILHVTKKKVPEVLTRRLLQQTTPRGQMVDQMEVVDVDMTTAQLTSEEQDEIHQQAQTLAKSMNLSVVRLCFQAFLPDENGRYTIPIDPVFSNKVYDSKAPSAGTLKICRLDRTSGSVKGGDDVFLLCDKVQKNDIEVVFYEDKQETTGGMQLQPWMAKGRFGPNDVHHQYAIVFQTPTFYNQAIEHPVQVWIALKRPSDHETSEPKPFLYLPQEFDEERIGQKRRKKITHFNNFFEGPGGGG

Another test has as its target GST-Hu-p50 (Homo sapiens, UniProt P19838 7-356).

Changes are numbered by the printed parent chain.

Chain of GST-Hu-p50 (P19838 7-356): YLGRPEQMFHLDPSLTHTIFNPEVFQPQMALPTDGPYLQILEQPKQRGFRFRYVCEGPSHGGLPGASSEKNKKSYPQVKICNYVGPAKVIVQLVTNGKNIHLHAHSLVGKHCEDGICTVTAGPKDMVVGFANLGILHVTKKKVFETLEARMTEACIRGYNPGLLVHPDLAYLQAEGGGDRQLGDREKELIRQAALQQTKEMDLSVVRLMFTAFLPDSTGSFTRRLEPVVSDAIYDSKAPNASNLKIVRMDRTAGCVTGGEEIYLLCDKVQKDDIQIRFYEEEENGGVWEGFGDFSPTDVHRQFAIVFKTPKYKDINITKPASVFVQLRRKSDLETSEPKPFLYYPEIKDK

As to “CCGATTAACATCAAGGGGAATACTGATGTTAATCGGGTCTTGATTCGCTTGACGCTGCTG”, the binding signal in the test with GST-Ap-NF-kB RHD came to 8.04 z-score; in test [1] it was 9.26 z-score; in test [2] it was 8.56 z-score; in the test with GST-Co-NF-kB it was 6.16 z-score; with GST-Dm-Relish, 6.38 z-score; in the test with GST-Aq-NF-kB it was 6.62 z-score. In the test with GST-Hu-p50, this sequence gave a binding signal of 6.33 z-score.

In the case of “CCGATTAACATCAGGGGAAATTATGATGTTAATCGGGTCTTGATTCGCTTGACGCTGCTG”, the binding signal is 8.88 z-score with GST-Ap-NF-kB RHD; 10.5 z-score in test [1]; 12.1 z-score in test [2]; 9.24 z-score with GST-Co-NF-kB; 6.62 z-score in the test with GST-Dm-Relish; 7.99 z-score with GST-Aq-NF-kB. In the test with GST-Hu-p50, the binding signal was 6.95 z-score.

“CCGATTAACATCACAAAATCCCCTGATGTTAATCGGGTCTTGATTCGCTTGACGCTGCTG”: the binding signal is 9.85 z-score in the test with GST-Ap-NF-kB RHD; 10.8 z-score in test [1]; 12.8 z-score in test [2]; 5.11 z-score with GST-Co-NF-kB; 9.67 z-score with GST-Dm-Relish; 8 z-score with GST-Aq-NF-kB. In addition, the binding signal with GST-Hu-p50 stood at 8.07 z-score.

Take “CCGATTAACATCACGTACTCCCCTGATGTTAATCGGGTCTTGATTCGCTTGACGCTGCTG”: the binding signal is 4.07 z-score with GST-Ap-NF-kB RHD; 2.77 z-score in test [1]; 3.43 z-score in test [2]; 2.99 z-score with GST-Co-NF-kB; 4 z-score with GST-Dm-Relish; 2.92 z-score in the test with GST-Aq-NF-kB. The sequence further had a binding signal with GST-Hu-p50 of 2.83 z-score.

Take “CCGATTAACATCAAAACCCCCCGTGATGTTAATCGGGTCTTGATTCGCTTGACGCTGCTG”: the binding signal with GST-Ap-NF-kB RHD turned out to be 8.43 z-score; in test [1] it was 6.29 z-score; in test [2] it was 7.17 z-score; in the test with GST-Co-NF-kB it was 5.04 z-score; in the test with GST-Dm-Relish, 10.2 z-score; in the test with GST-Aq-NF-kB it was 7.07 z-score. Further, in the test with GST-Hu-p50, the binding signal was 6.96 z-score.

Regarding “CCGATTAACATCAGGCAACTCCCTGATGTTAATCGGGTCTTGATTCGCTTGACGCTGCTG”, the binding signal with GST-Ap-NF-kB RHD came to 1.44 z-score; in test [1] it was 2.44 z-score; in test [2] it was 1.64 z-score; with GST-Co-NF-kB, 1.09 z-score; with GST-Aq-NF-kB, 4.28 z-score; with GST-Hu-p50, 2.67 z-score.

Regarding “CCGATTAACATCAAGGGGGTACTTGATGTTAATCGGGTCTTGATTCGCTTGACGCTGCTG”, the binding signal with GST-Ap-NF-kB RHD worked out at 4.81 z-score; in test [1] it was 3.89 z-score; in test [2], 4.77 z-score; with GST-Co-NF-kB, 2.92 z-score; in the test with GST-Dm-Relish, 2.88 z-score; with GST-Aq-NF-kB, 3.78 z-score. Moreover, in the test with GST-Hu-p50, the binding signal stood at 4.47 z-score.

As for “CCGATTAACATCAAATTTCCCATTGATGTTAATCGGGTCTTGATTCGCTTGACGCTGCTG”, the binding signal with GST-Ap-NF-kB RHD was 2.36 z-score; in test [1] it was 4.83 z-score; in test [2] it was 4.27 z-score; with GST-Co-NF-kB, 3.32 z-score; in the test with GST-Dm-Relish, 2.68 z-score; with GST-Aq-NF-kB, 4.29 z-score. Also, in the test with GST-Hu-p50, the binding signal is 3.86 z-score.

For “CCGATTAACATCAGGGGGCACCCTGATGTTAATCGGGTCTTGATTCGCTTGACGCTGCTG”, the binding signal in the test with GST-Ap-NF-kB RHD turned out to be 5.39 z-score; in test [1] it was 3.36 z-score; in test [2], 2.57 z-score; with GST-Co-NF-kB, 2.17 z-score; in the test with GST-Dm-Relish, 3.84 z-score; in the test with GST-Aq-NF-kB, 5.62 z-score. The sequence further came in with a binding signal with GST-Hu-p50 of 3.84 z-score.

For “CCGATTAACATCATGTTAGGGAATGATGTTAATCGGGTCTTGATTCGCTTGACGCTGCTG”, the binding signal with GST-Ap-NF-kB RHD was determined as 1.38 z-score; in test [1] it was 3.63 z-score; in test [2] it was 2.76 z-score; in the test with GST-Co-NF-kB, 1.51 z-score; with GST-Aq-NF-kB it was 4.43 z-score; with GST-Hu-p50 it was 2.03 z-score.

Take “CCGATTAACATCACTCTTTTCCCTGATGTTAATCGGGTCTTGATTCGCTTGACGCTGCTG”: the binding signal with GST-Ap-NF-kB RHD came out at 2.32 z-score; in test [1] it was 3.09 z-score; in test [2], 4.46 z-score; in the test with GST-Co-NF-kB it was 2.99 z-score; in the test with GST-Aq-NF-kB it was 2.63 z-score; in the test with GST-Hu-p50 it was 1.85 z-score.

With “CCGATTAACATCAGGGAATTTCATGATGTTAATCGGGTCTTGATTCGCTTGACGCTGCTG”, the binding signal with GST-Ap-NF-kB RHD was determined as 5 z-score; in test [1], 7.17 z-score; in test [2], 7.08 z-score; with GST-Co-NF-kB, 3.61 z-score; with GST-Dm-Relish, 4.49 z-score; with GST-Aq-NF-kB, 5.84 z-score. This sequence also came in with a binding signal with GST-Hu-p50 of 5.25 z-score.

Turning to “CCGATTAACATCAGGGTGGGAAATGATGTTAATCGGGTCTTGATTCGCTTGACGCTGCTG”, the binding signal with GST-Ap-NF-kB RHD came out at 2.06 z-score; in test [1] it was 3.1 z-score; in test [2] it was 2.77 z-score; with GST-Co-NF-kB it was 3.37 z-score; with GST-Dm-Relish it was 1.62 z-score; with GST-Aq-NF-kB it was 2.27 z-score. Further, in the test with GST-Hu-p50, the binding signal turned out to be 2.15 z-score.

These data come from article PMC5700166.
